G9a inh = qHTS Assay for Inhibitors of Histone Lysine Methyltransferase G9a; Histone-lysine N-methyltransferase EHMT2 (Homo sapiens), Q96KQ7; G9a H3K9 monomethylation, AlphaScreen, 2 h; Potency, µM (series often up to 102 µM), for inactives: at the highest dose activity, negative = inhibition, actives largely listed as inhibitors; 8.8% of 350,000 active; note: % is set by controls: 0 for no effect and ±100 for the full control effect; nearly all actives have a fitted effect of over 75% in size
Target sequence (Q96KQ7 913-1193 limits assumed): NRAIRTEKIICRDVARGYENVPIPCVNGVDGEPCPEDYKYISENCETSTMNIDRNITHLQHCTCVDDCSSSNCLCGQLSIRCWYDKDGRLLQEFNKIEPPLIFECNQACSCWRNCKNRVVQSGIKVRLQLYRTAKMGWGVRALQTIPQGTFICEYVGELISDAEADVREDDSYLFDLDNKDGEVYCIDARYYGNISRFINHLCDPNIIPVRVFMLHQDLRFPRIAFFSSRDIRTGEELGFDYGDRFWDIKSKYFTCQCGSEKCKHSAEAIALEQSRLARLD
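Readings reflect AlphaScreen signal from monomethyl-H3K9 antibody detection. HMT at 20 nM; substrate b-H3K9 500 nM; cofactor SAM 20 uM; 2 h RT reaction; compounds tested as titrations in qHTS with 15 min preincubation.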
HP1b chromo inh = HTS for Inhibitors of HP1-beta Chromodomain Interactions with Methylated Histone Tails | AID 540317, 2011 | 0.56% of 390,000 active | Chromobox protein homolog 1 (Homo sapiens), P83916 | AlphaScreen HP1-beta / biotin-H3K9me3 peptide binding | Potency, µM (highest dose often 114 µM), inactives show top-dose activity change, negative = inhibition, actives largely listed as inhibitors; note: nearly all actives have a fitted effect of over 70% in size
Target sequence (P83916 whole entry, looked up): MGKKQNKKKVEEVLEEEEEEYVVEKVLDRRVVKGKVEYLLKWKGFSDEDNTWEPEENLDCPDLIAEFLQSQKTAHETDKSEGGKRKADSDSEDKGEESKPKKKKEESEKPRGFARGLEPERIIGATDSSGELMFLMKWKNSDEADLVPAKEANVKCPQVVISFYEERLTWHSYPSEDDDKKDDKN
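AlphaScreen: HP1-beta (50 nM) preformed 30 min with biotin-H3(1-18)K9me3 peptide (50 nM) in PBS pH 7.4, 0.01% Tween-20. Compound added for 30 min at RT, then streptavidin donor/nickel chelate acceptor beads (10 ug/mL) for 30 min.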
JMJD2A Tudor = qHTS Assay for Inhibitors of JMJD2A-Tudor Domain; AlphaScreen JMJD2A-Tudor / H3K4me3 peptide binding; Lysine-specific demethylase 4A (Homo sapiens), O75164; 4.4% of 390,000 active; AID 504339, 2011; Potency, µM (series often up to 114 µM), for inactives: at the top dose activity change, negative = inhibition, hits mostly inhibitors; note: % is set by controls: 0 for no effect and ±100 for the full control effect; nearly all actives have a fitted effect of over 50% in size
BAZ2B block = qHTS Assay for Inhibitors of BAZ2B; Bromodomain adjacent to zinc finger domain protein 2B (Homo sapiens), Q9UIF8; Potency, µM (top dose mostly 114 µM), for the others: top-dose activity change, negative = inhibition, most hits filed as inhibitors; 4.4% of 360,000 active; AlphaScreen BAZ2B-H3K14Ac peptide displacement; note: % is set by controls: 0 for no effect and ±100 for the full control effect; nearly all actives have a fitted effect of over 60% in size
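BAZ2B 50 nM plus b-H3(5-23)K14Ac 50 nM, PBS pH 7.4/0.01% Tween-20, 30 min RT; compound added (max 110 uM), 30 min RT; streptavidin donor/Ni-chelate acceptor beads 10 ug/mL final, 20 min dark; AlphaScreen read.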
GLS inhibitor = qHTS for Inhibitors of Glutaminase (GLS); Glutaminase kidney isoform, mitochondrial (Homo sapiens), O94925; GLS enzymatic activity, qHTS titration; Potency, µM (highest dose often 45.5 µM), for the others: at the highest dose activity change, negative = inhibition, most hits filed as inhibitors; 0.21% of 410,000 active; note: % is set by controls: 0 for no effect and ±100 for the full control effect
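hKGA in 45 mM KH2PO4 (pH 8.2), 0.02% Tween-20 with compound, then 1mM L-Glutamine (stock as added) plus glutamate oxidase/HRP/Amplex red coupling mix. Fluorescence read initially and after 30 min at RT; signal change reflects glutamate formation.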
Numbers without * were called inactive; ? = inconclusive; . = no result given; [ ] = another dose, or the depositor's remark. The list is not random: actives were taken first. Their share in the collection is about 10%. Calls come from the whole dose curve; as a rule, active = well fitted curve in the direction sought with a large enough effect; inconclusive = small, poorly fitted or top-dose-only effect, or another doubt; inactive = no such curve, though single readings can be large; an effect the other way counts as inactive or inconclusive. Potency is the fitted concentration of half-maximal effect.

SMILES	G9a inh	HP1b chromo inh	JMJD2A Tudor	BAZ2B block	GLS inhibitor
CSc1ccccc1C(=O)Nc1ccccc1C	.	5%	-8%	-2%	-1%
O=C(Nc1ccccn1)c1cccs1	-3%[59 µM]	?	?	15%	?
O=c1c2c(-c3ccccc3)csc2ncn1/N=C/c1cccc([N+](=O)[O-])c1O	40µM*	-16%	79µM*	50µM*	34%
COc1cccc(CNC(=O)c2ccc3c(c2)S(=O)(=O)N=C2CCCCCN23)c1	27%	25%	-10%	-15%	-1%
CC(=O)N(CCCN1CCOCC1)Cc1ccncc1	50µM*	26%	0%[11.4 µM]	?	-15%
COc1cc(-c2n[nH]c(=S)n2/N=C/c2cccn2C)cc(OC)c1OC	?	?	1.3µM*	?	?
CC1=C(C(=O)N2CCOCC2)CC(CC(=O)NCCc2ccccn2)C(=O)N1CCCN1CCCC1=O (stereo unspecified)	.	.	.	.	1%
CCN(Cc1ccccc1)Cc1c(O)ccc2c(=O)c(-c3ccccc3Cl)c(C(F)(F)F)oc12	0%[59 µM]	3%	0%	2%	7%
CC(=O)C1CCC2C3CC(C)C4=CC(=O)CCC4(C)C3C(=O)CC12C (stereo unspecified)	.	10%	-15%	.	20%
O=C(/C(C=Nc1ccc(F)cc1)=C(/O)c1ccco1)C(F)(F)F	40µM*	21%	?	?	1%
Cc1ccc(S(=O)(=O)ON=C2CCN(S(=O)(=O)c3ccccc3)CC2)cc1	26%[59 µM]	15%	-22%	?	15%
O=C(CSc1ccc([N+](=O)[O-])cc1)NNC(=O)c1ccccc1F	50µM*	5%	-23%	-17%	-6%
Cn1c(N)c(C#N)c2c(c1=S)COC(C)(C)C2	-16%	12%	-11%	2%	9%
CCOC(=O)c1ccc(C(=S)N2CCCC2)cc1	10µM*	?	-15%	-5%	-25%
CCOC(=O)c1ccc(NC(=O)c2ccc3c(c2)C(=O)N(CC2CCCO2)C3=O)cc1 (stereo unspecified)	.	44%	-2%	-3%	1%
N#Cc1c(NC(=S)NC(=O)c2ccccc2)sc2c1CCN(CCc1ccccc1)C2	40µM*	.	.	-12%	.
CCOc1ccc(OCCC(=O)OCC(=O)N2CCN(S(=O)(=O)c3ccc(Cl)cc3)CC2)cc1	.	-20%	?	50µM*	12%
O=C(O)C1CSC2c3ccccc3C(=O)N12 (stereo unspecified)	?	56%	-26%	12%	-21%
CC(=O)Nc1cccc(-c2csc(NCc3ccccc3)n2)c1	11µM*	?	13µM*	20µM*	12%
CCOc1cc(N2CCOCC2)c(OCC)cc1NC(=O)C1CCCC1	7.9µM*	9%	-8%	-3%	-13%
CC(=O)N1CCN(c2ccc(NCc3ccc(-c4ccc(Br)cc4)o3)cc2)CC1	.	-22%	25µM*	.	5%
COc1ccc(NC(=O)CSc2ncccc2C(=O)O)cc1OC	?	21%	-10%	56µM*	2%
COc1cc2c(cc1OC)C(Cc1ccc(O)cc1)N(C)CC2 (stereo unspecified)	50µM*	5%	-18%	-3%	?
Cc1nc(NC(=O)c2cc3ccccc3o2)sc1C	21%	6%	-12%	56µM*	1%
COc1ccccc1C(=O)NN(C)C1=NS(=O)(=O)c2ccccc21	14%	26%	5%	13%	-3%
SMILES	G9a inh	HP1b chromo inh	JMJD2A Tudor	BAZ2B block	GLS inhibitor
CC(/C=C1\SC(=S)N(CCC(=O)Nc2nc(C)cs2)C1=O)=C\c1ccccc1	?	-16%	40µM*	?	0%
S=C(NN=C1CCCCCC1)Nc1ccc(Cl)cc1	28µM*	-18%	100µM*	-2%	10%
CC(=O)c1cccc(NC(=O)CCc2c(C)nc3nc(CN)nn3c2C)c1	16µM*	21%	?	50µM*	4%
COc1ccccc1N1CCN(Cc2nc(N)nc(Nc3ccccc3)n2)CC1	79µM*	14%	50µM*	-95%	50%
CCN(CC)S(=O)(=O)c1ccc(C(=O)NCc2nnc(SCC(=O)OC)n2C)cc1	5%	23%	-1%	7%	2%
CSc1cccc(NC(=S)N2CCCN(Cc3cccc(Cl)c3)C2)c1	5%[59 µM]	0%	?	25µM*	12%
Cc1ccc2nc(NC(=O)COC(=O)c3ccc(Br)o3)sc2c1	?	10%	45µM*	43%	7%
Cc1cccc(/C(N)=N/OC(=O)N2c3ccccc3Sc3ccccc32)c1	?	-5%	?	?	13%
O=C(C1=C[C@H](c2ccc(Br)cc2)C[C@H](OCCCCO)O1)N1CCN(Cc2ccc3c(c2)OCO3)CC1	?	-2%	?	?	7%
Cc1ccc(CNc2c(C)c(C)nc3nncn23)cc1	9%[59 µM]	35%	1%	-4%	-13%
CCOC(=O)c1c(C)[nH]c(C(=O)N/N=C\c2ccccc2O)c1C	15%	11%	-22%	12%	16%
OC(COc1ccc2ccccc2c1Br)Cn1cnc(-c2ccccc2)c1 (stereo unspecified)	?	-17%	?	?	3%
COc1ccc(-c2cc(C(=O)NCc3ccccc3)c3c(-c4ccccc4)[nH]nc3n2)cc1	2%[59 µM]	20%	-16%	-15%	0%
C=CCNC(=S)NNC(=O)COc1ccc(Br)cc1	32µM*	25%	?	5%	13%
Cc1[nH]n(-c2ccc(Cl)cc2)c(=O)c1C=Nc1ccc(S(=O)(=O)N2CCOCC2)cc1	50µM*	-6%	-29%	-34%	-8%
CC(=O)N1CCn2c3ccc(C)cc3c3cccc1c32	4%[59 µM]	68%	-5%[57.1 µM]	2%	1%
O=C(c1cccc(C(=O)N2CCN(c3ncccn3)CC2)c1)N1CCN(c2ncccn2)CC1	19%	22%	-9%	11%	-2%
CCOC(=O)C1=C(Cn2cnc3ccccc32)NC(=O)NC1c1ccc(OC)cc1 (stereo unspecified)	-1%	3%	-18%	56µM*	1%
COc1cccc(CN(C)C(=O)c2ccc(OCC(=O)Nc3cccc(C(F)(F)F)c3)c(OC)c2)c1	0%	26%	-13%	6%	-3%
COc1ccc(-n2c(Cn3nc(C(F)(F)F)cc3C)n[nH]c2=S)cc1	7.9µM*	27%	?	0%	-5%
CCC(C)NCCCOc1cc(Cl)ccc1Cl (stereo unspecified)	7.9µM*	?	2.5µM*	50µM*	-7%
O=C(CN1C(=O)C2CC=CCC2C1=O)Nc1ccccc1N1CCCC1 (stereo unspecified)	50µM*	27%	-8%	-4%	28%

Screens: PubChem BioAssay, National Center for Advancing Translational Sciences (NCATS)
